# Source: PubChem BioAssay
# ADAM17 inh: ADAM17 inhibition, QFRET primary screen | recombinant ADAM17, EDANS/DABCYL FRET peptide cleavage | inhibition, % at 6.95 µM | actives 0.83% (n = 370,000) | AID 720648;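 active means inhibition above the mean of compounds lying between control limits plus 3 SD, set per campaign, cut at about 8.5% in these data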;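 further: 0% = DMSO-only wells as the low control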
# PLC-gamma1 inh: blocks human PLC-gamma1 enzyme activity; AID 720700; actives 0.84% (n = 370,000); inhibition, % at 12.2 µM; purified PLC-gamma1, fluorogenic substrate, fluorescence; in the data active means inhibition above about 9.5%
# proKLK7 act: activators of human kallikrein-7 zymogen. purified proKLK7, EDANS-DABCYL substrate fluorescence; 100% is mature enzyme control, 0% vehicle. P49862. actives 0.9% (n = 370,000). activation, % at 7 µM;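 active means activation above the mean of all tested compounds plus 3 SD, computed per campaign excluding outliers beyond control limits, cut at about 13% in these data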
# ADAM10 inh: inhibitors of human ADAM10; actives 0.62% (n = 370,000); inhibition, % at 7 µM; recombinant ADAM10, EDANS/DABCYL FRET peptide cleavage, 3 h;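 active means inhibition above a per-campaign cutoff equal to the mean of compounds falling between control-based bounds plus 3 SD, cut at about 20% in these data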;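 further: 0% = DMSO wells while the 100% control is not disclosed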
# Target sequence (O14672 214-748 limits assumed): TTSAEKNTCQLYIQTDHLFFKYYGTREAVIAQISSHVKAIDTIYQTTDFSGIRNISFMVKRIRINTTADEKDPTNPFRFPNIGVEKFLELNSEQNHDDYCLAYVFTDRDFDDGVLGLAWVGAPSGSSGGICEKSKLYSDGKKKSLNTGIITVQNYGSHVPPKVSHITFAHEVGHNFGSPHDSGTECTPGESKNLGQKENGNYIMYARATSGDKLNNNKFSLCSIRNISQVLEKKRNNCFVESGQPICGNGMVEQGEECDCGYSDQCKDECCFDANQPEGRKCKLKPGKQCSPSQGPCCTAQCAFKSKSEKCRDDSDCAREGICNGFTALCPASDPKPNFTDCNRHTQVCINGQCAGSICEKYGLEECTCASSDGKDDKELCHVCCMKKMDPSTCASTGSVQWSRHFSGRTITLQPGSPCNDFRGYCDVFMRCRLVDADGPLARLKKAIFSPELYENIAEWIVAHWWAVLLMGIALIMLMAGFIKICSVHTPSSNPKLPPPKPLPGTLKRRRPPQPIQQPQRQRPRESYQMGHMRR
# PLCb3 inh: inhibitors of human phospholipase C beta3; Q01970; Purified PLC-beta3, fluorogenic substrate, fluorescence; inhibition, % at 12.2 µM; actives 0.18% (n = 370,000);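 further: 0% = median of compound wells on plate and 100% = full blocker control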
# PLCgamma1 ctr: counter-screen for PLC-beta3 inhibitors: inhibitors of human PLC-gamma1 | shares compounds with PLC-gamma1 inh | purified PLC-gamma1, fluorogenic substrate, fluorescence | inhibition, % at 12.3 µM | actives 3.1% (n = 3,300) | AID 743258; in the data active means inhibition above about 9.5%
# PLCbeta3 conf: human PLC-beta3 inhibition, confirmation | shares compounds with PLC-gamma1 inh | purified PLC-beta3, fluorogenic substrate fluorescence | inhibition, % at 12.3 µM | actives 1% (n = 3,300) | AID 743261
# Numbers without * were called inactive; i = inactive; · = no result shown; ! = not confirmed by another sample. Sampled rows, rich in hits. Any-hit rate of the full collection: about 2.9%. Unless noted, no stated cut-off is given here; in the data, active means inhibition above about 11%; inactive means the rest.
SMILES,ADAM17 inh,PLC-gamma1 inh,proKLK7 act,ADAM10 inh,PLCb3 inh,PLCgamma1 ctr,PLCbeta3 conf
CC[C@@H](CCC1CCCCC1)CN(c1ccccc1)S(C)(=O)=O,0.1,3.2,0.2,1.8,0.9,·,·
O=C1OCC2=C1C(c1ccccc1)CC(=O)N2c1ccc(F)cc1 (stereo not given),2.0,11.2*,-0.4,8.8,2.0,-0.4,2.5
O=C(OCc1ccccc1Cl)c1cccnc1Cl,4.8,13.9*,0.7,5.0,7.8,-8.0,-2.1
CC(=O)CC[C@H]1CC[C@]2(CCCN(Cc3nccn3C)C2)O1,-2.8,0.2,-0.4,-8.2,-1.4,·,·
O=C(NCc1cccc2ccccc12)C1CCCN(c2nc3ccccc3o2)C1 (stereo not given),1.3,-4.2,-0.1,-1.4,1.6,·,·
COCC(C)n1c(-c2ccc3c(c2)NC(=O)CO3)csc1=Nc1ccc(OC(F)F)cc1 (stereo not given),0.1,12.2*!,0.1,0.8,4.5,4.1,3.1
O=C(c1cccc([N+](=O)[O-])c1)N1CCN(c2ccc(Cl)cc2)CC1,-0.8,11.2*,-0.9,10.2,2.0,2.1,-1.2
O=C(NCc1cccc(Cl)c1)O[C@H]1CC[C@@]23CCCN2C(=O)CCC[C@H]3C1,-3.6,-0.3,·,-0.7,-0.7,·,·
CNc1cncc(-c2cccc(C(C)=O)c2)n1,-6.0,-6.0,-0.4,-19.5,-8.6,·,·
CN(C)C(=O)c1cc2c(c(-c3cccc(C4=CCCCC4)c3)n1)[C@@H](CCO)N(S(=O)C(C)(C)C)C2 (stereo not given in full),-10.0,-29.5,-2.7,-25.6,-42.9,·,·
COC(=O)c1sc(N)c(C(=O)OC)c1CSc1nnnn1C,1.7,9.9*,-0.3,17.6,-0.2,-2.7,1.8
CCCOc1ccc(CC(=O)NCCc2ccccc2)cc1OC,3.6,11.7*,-0.4,4.0,-0.9,-0.4,3.5
COC(=O)c1cccc(NC(=O)CN2CCN(c3ccc(OC)cc3)CC2)c1,-1.8,12.9*,0.7,1.6,-0.3,-4.4,-0.8
O=C(O)c1ccccc1N1C(=O)C2C3c4ccccc4C(Br)(c4ccccc43)C2C1=O (stereo not given),-0.5,17.9*,-0.2,1.1,-4.2,0.1,2.4
CN(Cc1ccccc1F)C(=O)CCCNC(=O)c1ccc(Cl)cc1,1.9,11.2*,0.4,9.2,-4.4,-9.2,-5.5
Cc1cc(N)n(-c2ccc([N+](=O)[O-])cc2)n1,5.2,11.7*,-0.3,9.5,1.1,8.2,5.4
O=C(Nc1ccc(Cl)cc1)C1CCCN1S(=O)(=O)c1cccc2cccnc12 (stereo not given),2.0,2.0,-0.1,1.1,0.3,·,·
O=c1c(-c2ccc(Br)cc2)coc2c(CN3CCCCC3)c(O)ccc12,-169.2,-463.3,9.5,-408.5,i,·,·
CCC(NC(=O)NC1CCCCC1)c1ccccc1 (stereo not given),4.8,9.5*,-1.0,7.4,11.7*,-3.8,0.2
COc1ccc(CN2CN3CCc4ccccc4C3CS2(=O)=O)cc1 (stereo not given),-5.0,2.1,0.2,-7.0,-0.6,·,·
CN(C)S(=O)(=O)c1ccc(C(=O)Nc2nnc(Cc3ccccc3)s2)cc1,0.6,8.9,-0.4,9.4,11.3*,-4.0,-13.0
C=CCN(C(=O)[C@@H](C1CC1)[C@@H](O)c1ccc(Cl)cc1)c1ccccc1,-0.2,-0.2,0.1,4.4,1.2,·,·
COC(=O)[C@]12CCCCC=C1N(Cc1ccc3c(c1)OCO3)C(=O)[C@H](CC(=O)NCC13CC4CC(CC(C4)C1)C3)C2,5.5,3.4,0.4,11.9,5.2,·,·
O=S1(=O)CC2c3ccc(F)cc3CN2CN1Cc1ccccc1 (stereo not given),-0.2,-3.1,0.2,-2.7,-6.0,·,·
COC(=O)[C@]12CCCCC=C1N(Cc1ccc(Cl)cc1Cl)C(=O)[C@H](CC(=O)N1CCC(c3ccccc3)CC1)C2,-1.4,12.2*,0.8,-4.6,-5.3,7.1,2.6
SMILES,ADAM17 inh,PLC-gamma1 inh,proKLK7 act,ADAM10 inh,PLCb3 inh,PLCgamma1 ctr,PLCbeta3 conf
CCOC(=O)[C@@]12CCCC=C1N(CCc1ccc(Cl)cc1)C(=O)[C@H]2CC(=O)NCC1CCCCC1,3.2,1.4,0.4,8.6,-0.5,·,·
C[C@@H]1CN([C@@H](C)CO)C(=O)CCCn2nncc2CO[C@H]1CN(C)C(=O)c1ccc2ccn(C)c2c1,-3.6,-1.5,-0.2,-23.9,-0.8,·,·
COc1cc(/C=C/C(=O)OCC(=O)N2CCN(S(=O)(=O)c3ccc(C)cc3C)CC2)cc(Cl)c1OC,-3.3,-3.0,-0.1,-3.8,-9.8,·,·
COc1cccc(Cn2cc(COC(=O)NCC(C)C)nn2)c1,-3.5,-1.4,0.5,2.3,-2.9,·,·
CC(=O)Nc1ccc(S(=O)(=O)c2ccc(C)cc2)cc1,3.2,10.1*,0.0,-3.5,-4.5,-7.1,-4.0
COC(=O)CN1CC(=O)N(c2ccccc2)C1=S,-6.3,10.5*,0.0,1.6,-3.3,0.3,-5.0
O=C(O)c1c2c(nc3ccccc13)/C(=C/c1ccc(OC(F)F)cc1)CCC2,-35.5,-115.6,2.5,-71.4,-190.2,·,·
C[C@H](CO)N1C[C@H](C)[C@@H](CN(C)Cc2ccc(C(=O)O)cc2)OCCCC[C@H](C)Oc2ccc(NC(=O)CCC(F)(F)F)cc2C1=O,-2.9,0.1,0.1,-4.6,0.1,·,·
O=C(COC(=O)c1cnccn1)c1ccc(-c2ccccc2)cc1,0.8,-1.7,0.4,0.6,-4.8,·,·
Cc1ccc(C(=O)NCCCN2CCOCC2)cc1S(=O)(=O)N1CCOCC1,5.3,10.2*,0.6,7.7,-1.1,-6.9,-2.4
Cc1ccc2oc(C(=O)Nc3nnc(C)s3)c(C)c2c1,-6.9,0.3,-0.1,-2.5,1.1,·,·
CC(=O)c1c(C)[nH]c(C(=O)Nc2cccc(C#N)c2)c1C,4.6,9.8*,0.5,-3.9,-3.3,-16.3,-14.9
Cc1cc(C(=O)N/N=C/c2cccc([N+](=O)[O-])c2O)n[nH]1,3.4,3.1,0.3,2.2,-1.2,·,·
COc1cc(-c2ccc(NC(=O)CN3CCC(C)CC3)c(OC)c2)ccc1NC(=O)CN1CCC(C)CC1,0.7,10.1*,-0.2,12.3,6.0,-4.6,-7.0
CCOC(=O)N1CCN(Cc2nc3cc(NC(=O)C(C)C)ccc3n2C)CC1,4.1,11.7*,-0.6,1.0,-2.1,-8.5,-8.4
O=C(CCC(=O)N1CCCc2ccccc21)N1CCN(S(=O)(=O)c2ccccc2)CC1,1.0,10.6*,0.2,12.6,9.5,-6.0,-4.4
C[C@@H]1CCC(=O)N(CC[C@H](Oc2ccccc2)c2ccccc2)CC1,7.9,12.9*,-0.2,9.3,4.2,1.6,2.1
COc1ccc(OCc2nnc(SCC(=O)N3c4ccccc4Sc4ccc(Cl)cc43)o2)cc1,-0.4,9.6*,-0.5,-2.8,0.0,8.8,4.1
N#CCCCc1cn(-c2nc3ccccc3s2)nn1,-1.7,2.5,-0.4,-7.4,4.6,·,·
Cc1ccc(NP(=O)(c2ccc(N(C)C)cc2NC(=O)c2cccs2)N2CCOCC2)cc1 (stereo not given),4.3,6.4,-0.5,13.1,14.0*,-25.0,-26.2
